Laboratory results reported in PubChem BioAssay AID2796 (The Scripps Research Institute Molecular Screening Center, 2010).
The whole screen tested about 320,000 compounds, of which about 8,000 (2.5%) were called active. The sample holds actives, similar compounds and a random draw of the others, so the mix is not that of the screen. No stated cut-off is given here; in the data, active means activation above about 47%; inactive means the rest.

Biological target: Aryl hydrocarbon receptor (Homo sapiens) (UniProt P35869)
Assay: AHR activators, primary screen, cell-based, luminescence, luciferase reporter, human (AID 2796);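 further: 0% = vehicle wells and 100% = reference agonist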
Conditions: AHR-responsive luciferase reporter cells, at 5 µM, stronger effect = higher value

Sequence of Aryl hydrocarbon receptor (Homo sapiens) (P35869 whole entry, looked up): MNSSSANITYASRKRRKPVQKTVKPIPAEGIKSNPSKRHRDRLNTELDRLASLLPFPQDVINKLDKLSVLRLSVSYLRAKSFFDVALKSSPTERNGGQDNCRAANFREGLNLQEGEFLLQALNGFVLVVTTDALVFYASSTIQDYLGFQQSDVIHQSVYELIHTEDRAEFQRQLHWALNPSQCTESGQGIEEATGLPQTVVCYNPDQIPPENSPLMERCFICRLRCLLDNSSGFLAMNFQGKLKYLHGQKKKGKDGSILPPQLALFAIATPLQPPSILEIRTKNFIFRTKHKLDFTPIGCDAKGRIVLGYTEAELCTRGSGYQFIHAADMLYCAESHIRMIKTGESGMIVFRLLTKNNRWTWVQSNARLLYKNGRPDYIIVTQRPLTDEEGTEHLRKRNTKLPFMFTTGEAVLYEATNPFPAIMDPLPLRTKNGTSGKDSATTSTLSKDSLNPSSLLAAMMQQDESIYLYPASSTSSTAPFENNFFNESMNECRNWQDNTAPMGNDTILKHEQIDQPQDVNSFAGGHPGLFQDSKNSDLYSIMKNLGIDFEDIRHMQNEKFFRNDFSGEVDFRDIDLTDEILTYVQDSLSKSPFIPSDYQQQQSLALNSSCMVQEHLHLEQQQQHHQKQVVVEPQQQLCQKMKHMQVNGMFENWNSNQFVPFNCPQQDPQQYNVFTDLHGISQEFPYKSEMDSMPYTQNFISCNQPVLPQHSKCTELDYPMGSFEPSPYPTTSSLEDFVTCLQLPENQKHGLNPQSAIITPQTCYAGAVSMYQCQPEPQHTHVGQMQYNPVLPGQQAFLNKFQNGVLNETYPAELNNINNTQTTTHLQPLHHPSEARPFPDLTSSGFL

activation, inactive:
CCN(CCCNC(=O)CSc1cc(=O)n(C)c2cc(Cl)ccc12)Cc1ccccc1 -0.33%
c1csc(CN2CCN(Cc3cccs3)C2c2cccs2)c1 -2.12%
O=C(Nc1ccc(Cl)cn1)c1ccc2c(c1)OCCO2 -5.76%
O=C(COC(=O)c1cc(=O)[nH]c2ccccc12)Nc1nc(-c2cccc(Br)c2)cs1 5%
Cc1ccc(F)cc1NC(=O)CSCc1c(C)noc1C -0.17%
COc1ccccc1Cn1c(C)nnc1-c1cnn(C)c1N 4.53%
CC(C)(C)Nc1c(N)c(=O)oc2ccccc12 -0.9%
CCOc1ccc(C2=CC(c3ccccc3)n3ncnc3N2)cc1 (centres undefined) -3.83%
Cn1c(=NC(=O)c2cnccn2)sc2ccccc21 13.9%
O=c1ccc2cc(S(=O)(=O)Nc3ccccc3F)ccc2o1 -0.99%
COc1ccc(C(=O)N(C)CC(O)c2ccccc2)cc1OC1CCN(C(C)=O)CC1 (centres undefined) 2.56%
COC(CNC(=O)c1ccc2c(c1)ncn2-c1cc(C)cc(C)c1)OC 1.33%
Cc1ccc(NS(=O)(=O)c2c(C)[nH]c(=O)[nH]c2=O)cc1C -2.23%
CCC(C)c1ccc(NC(=O)COC(=O)C2CCCC2)cc1 (centres undefined) -0.7%
CCOC(=O)C1=NNC2(c3ccc(Cl)cc3)C(=O)N(c3cc(C)cc(C)c3)C(=O)C12 (centres undefined) 5.66%
O=C(CCl)Nc1cccc(CP(=O)(c2ccccc2)c2ccccc2)c1 -0.56%
Cn1c(-c2ccc(C(=O)c3ccccc3)s2)nc2ccccc21 -15%
O=C(CN(Cc1ccc(Br)cc1)S(=O)(=O)c1ccccc1)NCc1ccncc1 1.87%
C[C@@H]1CN([C@H](C)CO)C(=O)c2cc(NC(=O)NC3CCCCC3)ccc2O[C@H]1CN(C)S(C)(=O)=O -0.98%
C/C(=N\NC(=O)C(N)=O)c1ccc2c(c1)OCCO2 3.27%
NS(=O)(=O)c1ccc2nc(NC(=O)CS(=O)(=O)c3ccc(F)cc3)sc2c1 8.79%
CCOC(=O)C1(CCOc2ccccc2)CCN(Cc2cc(OC)cc(OC)c2)CC1 7.35%
O=[N+]([O-])c1cccc(C2=NCCS2)c1 0.6%
COc1cccc(-c2cc(C(=O)N3CCN(c4ccccc4OC)CC3)no2)c1 2.67%
O=C(COc1ccccc1F)Nc1nc(-c2ccccn2)cs1 12.4%
CC(C)OC(=O)CN1CCN(c2ccc(Cl)cc2)CC1 1.24%
CCN(CC)S(=O)(=O)N1CCC(C(=O)NC(C)CCc2ccccc2)CC1 (centres undefined) -1.06%
O=C(Nc1nc(-c2cccnc2)cs1)c1ccccc1F 11.7%
O=C(Nc1nc2ccccc2s1)c1ccc2c(c1)OCO2 6.38%
COc1cc(/C=N/NC(=O)CNC(=O)c2ccncc2)ccc1OC(C)=O 0.59%
C=CC[C@@H](Cc1ccc(F)cc1)C(=O)OC[C@H]1CCCN1C(=O)[C@H](CC=C)CC(=O)N(CCO)Cc1ccccc1 -1.59%
O=C(Nc1cccc2cccnc12)c1cccc(N2C(=O)CCC2=O)c1 -2.04%
CN(C)NC(=O)c1csnc1-c1c(Cl)cccc1Cl 1.27%
CC1CC(C)(C)CC2(C1)NC(=O)N(CC(=O)Nc1nccs1)C2=O (centres undefined) 2.2%
CCOCC(=O)Nc1cc(OC)c(Cl)cc1OC 19.9%
O=C1Nc2ccccc2/C1=C/c1ccnc2ccccc12 8.16%
COc1ccc(C(=O)COC(=O)c2ccc3ccccc3n2)cc1 2.48%
CCc1cccc(C)c1NC(=O)COC(=O)CNC(=O)c1cccs1 2.33%
CC(C)(C)C1CCC(=NNC(=O)c2ccc(Br)o2)CC1 (centres undefined) 9.69%
CCN(C(=O)Cc1nc(N)n[nH]1)C1(C(=O)Nc2ccccc2)CCCCC1 1.44%
CC(=O)n1cc([C@H]2C=C(C(=O)N3CCOCC3)O[C@@H](OCc3ccc(CO)cc3)C2)c2ccccc21 3.74%
O=C(COC(=O)c1cccc(Cl)c1)NC1CCCCCCC1 0.68%
CCn1c2ccccc2c2cc(NC(=O)COC(=O)c3cc(S(=O)(=O)N4CCCCC4)ccc3Cl)ccc21 34.2%
COc1ccc(NC(=O)C2=C(C)NC(=O)NC2c2ccccc2[N+](=O)[O-])cc1 (centres undefined) 2.47%
COc1ccc2oc(C(=O)OCC(=O)N(CC(C)C)c3c(N)n(Cc4ccccc4)c(=O)[nH]c3=O)c(C)c2c1 -3.35%
CCOC(=O)Cc1csc(SCc2cc(=O)oc3cc(O)ccc23)n1 -1.46%
O=C(OCC(=O)N1CCN(c2ccccc2)CC1)c1ccc([N+](=O)[O-])s1 0.3%
Cc1ccc(C(=O)N/C(=C\c2cccs2)C(=O)NCCc2ccccn2)cc1C 0.25%
CC(C)CCNC(=O)C1CCC(CNc2c(N3CCC(C)CC3)c(=O)c2=O)CC1 (centres undefined) 7.38%
CNC(=S)N1N=C(c2ccccc2)CC1c1ccc(Br)cc1 (centres undefined) 1.39%
CCN(CC(=O)Nc1ccc2c(c1)OCO2)S(=O)(=O)c1ccccc1 28.8%
O=C(CCCOc1ccccc1)NCc1ccco1 1.62%
CC(=O)Nc1ccc(NC(=O)CCN2C(=O)C3CC=CCC3C2=O)cc1 (centres undefined) -0.48%
COc1ccc(/C=N/n2nnnc2N)cc1OC 9.89%
COc1cccc(CN(C)CC2CCCN(CCc3ccc(Cl)cc3)C2)c1OC (centres undefined) -2.92%
CC(C)(C)c1ccc(C(=O)NCc2ccco2)cc1 9.26%
O=C(COC(=O)/C=C/c1cccc(Cl)c1)NCc1cccs1 1.89%
O=C(NCCNc1ccc([N+](=O)[O-])cc1Cl)c1ccccc1F -0.69%
C=CCC1(C(=O)N(C)Cc2ccccc2)CCN(C(=O)OC(C)(C)C)CC1 5%
CCC(=O)Nc1ccc2nn(-c3ccc(F)cc3)nc2c1 31.9%
CCOc1ccccc1C1NC(=O)NC(C)=C1C(=O)OCc1ccco1 (centres undefined) -1.31%
CN1CCN(C(=O)c2cnn(-c3ccccc3)c2NC(=O)c2ccc([N+](=O)[O-])cc2)CC1 4.36%
CCN(CC)CCN(C(=O)c1ccc(N2C(=O)CCC2=O)cc1)c1nc2cc3c(cc2s1)OCO3 6.01%
O=C(CN1CCN(c2nc(-c3ccccc3)cs2)CC1)NCc1ccc2c(c1)OCO2 0.54%
O=C1COc2ccc(C(=O)COC(=O)c3ccccc3Cl)cc2N1 -0.97%
O=C(Nc1cccc(S(=O)(=O)N2CCCCC2)c1)c1cncc(Br)c1 17.9%
Cc1c(NC(=O)c2coc(=O)c(Br)c2)c(=O)n(-c2ccccc2)n1C 0.64%
Cc1ccc(Cl)cc1NC(=O)C1CCN(S(C)(=O)=O)CC1 7.96%
Cc1ccccc1CN1CCC(C(=O)Nc2ccc(Oc3cccnc3)cc2)CC1 1.47%
C=CCn1c(SCC(=O)Nc2ccc(NC(C)=O)cc2)nc2sc(C)c(C)c2c1=O 0.33%
O=C1C=C(c2ccc(Cl)cc2)C(=O)N1Nc1ccccc1 -0.76%
CCCN(CCc1ccccc1)C1CCc2c(O)cccc2C1 (centres undefined) 3.78%
Cc1nc2c(c(C)nn2-c2ccccc2)c(C)c1C 45.6%
CCCc1cc(-c2nc(-c3ccc(C)cc3)cs2)ccn1 23.7%
Cn1cccc1/C=N/NC(=O)c1ccc(OC(F)(F)C(F)F)cc1 3.37%
O=C(COc1ccccc1F)NNC(=O)c1cc(Br)ccc1Cl 4.62%
O=C(Nc1ncc([N+](=O)[O-])s1)C1COc2ccccc2O1 (centres undefined) 6.36%

activation, active:
COc1ccc(/C=N\NC(=O)c2sc(N)nc2C)cc1OC 77.3%
Cc1nc2sc(C(=O)c3ccccc3)c(N)c2c2c1CCCC2 85.3%
COCCNC(=S)N/N=C/c1c(C)[nH]c2ccccc12 47.6%
Cn1c(=NC(=O)C2CC2)sc2cc(F)cc(F)c21 69.9%
CC(C)C(=O)Nc1cccc(C(=O)Nc2ccc3c(c2)OCO3)c1 56%
CC(=O)Nc1cccc(-c2csc(Nc3cccc(C)n3)n2)c1 61.1%
CC(C)CNC(=O)C(=O)Nc1ccc(N(C)C)cc1 48%
CCSc1ccccc1C(=O)Nc1ccc2c(c1)OCO2 80.8%
COc1ccc(Nc2ncnc3ccc(Br)cc23)c(OC)c1 52.9%
C/C(=N/NC(=S)Nc1ccccc1)c1ccc2c(c1)OCO2 111%
Oc1ccc(-c2[nH]ncc2-c2nc3ccccc3s2)c(O)c1 48.9%
Cc1cc(=O)n2[nH]c(-c3cccc(Cl)c3)cc2n1 50.5%
O=C(Cc1cccs1)Nc1cccc(-c2nc3ccccc3[nH]2)c1 75.8%
COCc1nnc(NC(=O)c2ccc3c(c2)OCO3)s1 50%
N#C/C(=C(/O)COc1cccc2ccccc12)c1nc2ccccc2[nH]1 93.7%
Brc1c(CSc2nncc3ccccc23)nc2ccccn12 48.9%
O=[N+]([O-])c1ccc2oc(-c3cccc(O)c3)nc2c1 78%
